Laboratory results as given in the supplement of paper PMC10849652.
Of roughly 7,900 targets only a part is listed; those with a hit were picked by preference. About 0.6% of all pairs of compound and target were hits.

What was measured:
Assay in all cases: log2 fold change, soluble protein after heating vs DMSO (PISA); higher = thermal stabilisation; K562 cells, 10 uM, 30 min; active = over 0.2 and 3.5 SD of the protein, either way, in both replicates (recomputed)
[1] = compound: C1=CC=C(C=C1)[C@H](COC2=CC3=C(C=C2)NC(=O)N3)NC(=O)C4=CC=CN(C4=O)CC5=CC(=C(C=C5)F)F
Procedure, shortened: (§1)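 Soluble protein was quantified by TMTpro 16plex LC-MS/MS after channel sums were equalised. It was obtained as the supernatant after 21,000xg for 90 min from pooled aliquots of K562 cells (2×10^6 cells/mL, 10 μM compound, 30 min) heated for 3 min across 48°C-58°C and extracted in PBS with 0.5% NP-40 at 4°C. Thermal stability values are relative to control samples and come from duplicates. They are given as log2 fold changes.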

[2] = compound: CC1=C2C(=CC=C1)N=C(N(C2=O)C3=CC=CC=C3C)CN4C=NC5=C(N=CN=C54)N
Procedure, shortened: as §1

[3] = compound: CC1=C(SC2=C1C(=N[C@H](C3=NN=C(N32)C)CC(=O)N)C4=CC=C(C=C4)Cl)C
Procedure, shortened: as §1

[4] = compound: c1ccc([C@@H]2C[C@H]2NC2CCNCC2)cc1
Procedure, shortened: as §1

[5] = compound: Cc1sc2c(c1C)C(c1ccc(Cl)cc1)=N[C@@H](CC(=O)OC(C)(C)C)c1nnc(C)n1-2
Procedure, shortened: as §1

Measured: log2 fold change

PTP4A3 (UniProt O75365)
inactive: [1] 0.037 | [2] 0.391

PDE4DIP (UniProt E9PS60)
inactive: [3] 0.013 | [2] -0.209 | [4] -0.069

PSMC1 (UniProt G3V4X1)
inactive: [3] -0.021 | [4] 0.112

PSMC4 (UniProt P43686)
Sequence of UniProt P43686 (P43686 whole entry, looked up): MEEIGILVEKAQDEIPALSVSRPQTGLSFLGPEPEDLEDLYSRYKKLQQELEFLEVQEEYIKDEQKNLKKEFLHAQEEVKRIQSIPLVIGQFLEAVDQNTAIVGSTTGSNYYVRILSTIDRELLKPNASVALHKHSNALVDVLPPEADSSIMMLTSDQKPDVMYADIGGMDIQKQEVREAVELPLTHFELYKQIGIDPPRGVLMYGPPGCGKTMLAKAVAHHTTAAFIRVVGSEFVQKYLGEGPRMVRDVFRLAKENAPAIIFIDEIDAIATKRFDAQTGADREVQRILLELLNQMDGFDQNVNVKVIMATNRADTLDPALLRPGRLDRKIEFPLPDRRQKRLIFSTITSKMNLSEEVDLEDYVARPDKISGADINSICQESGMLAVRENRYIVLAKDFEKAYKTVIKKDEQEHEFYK
inactive: [1] 0.022 | [3] -0.117 | [2] -0.022 | [5] 0.006 | [4] 0.001

PGGHG (UniProt Q32M88)
Sequence of UniProt Q32M88 (Q32M88 whole entry, looked up): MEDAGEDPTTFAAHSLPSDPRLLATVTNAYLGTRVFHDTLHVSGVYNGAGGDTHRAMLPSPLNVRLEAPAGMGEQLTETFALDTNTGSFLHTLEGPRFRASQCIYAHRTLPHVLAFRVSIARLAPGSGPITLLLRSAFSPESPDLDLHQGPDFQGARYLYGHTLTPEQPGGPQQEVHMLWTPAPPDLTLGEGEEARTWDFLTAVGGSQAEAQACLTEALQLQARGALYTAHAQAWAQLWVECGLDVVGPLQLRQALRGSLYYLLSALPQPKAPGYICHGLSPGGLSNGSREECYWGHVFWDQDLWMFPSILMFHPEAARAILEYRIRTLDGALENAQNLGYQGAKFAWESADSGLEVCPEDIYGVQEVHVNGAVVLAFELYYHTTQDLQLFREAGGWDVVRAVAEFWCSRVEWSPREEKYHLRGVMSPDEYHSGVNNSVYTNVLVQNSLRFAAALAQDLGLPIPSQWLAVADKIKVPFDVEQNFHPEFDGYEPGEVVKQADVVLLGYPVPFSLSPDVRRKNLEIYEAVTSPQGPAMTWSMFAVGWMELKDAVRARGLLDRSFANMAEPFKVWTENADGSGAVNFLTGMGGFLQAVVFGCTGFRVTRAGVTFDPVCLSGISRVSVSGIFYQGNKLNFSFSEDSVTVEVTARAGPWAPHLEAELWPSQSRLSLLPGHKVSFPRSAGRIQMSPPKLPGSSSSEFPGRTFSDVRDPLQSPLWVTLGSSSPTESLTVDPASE
inactive: [1] -0.052 | [3] -0.09 | [2] -0.088 | [5] -0.084 | [4] 0.213

PSD3 (UniProt Q9NYI0)
Sequence of UniProt Q9NYI0 (Q9NYI0 whole entry, looked up): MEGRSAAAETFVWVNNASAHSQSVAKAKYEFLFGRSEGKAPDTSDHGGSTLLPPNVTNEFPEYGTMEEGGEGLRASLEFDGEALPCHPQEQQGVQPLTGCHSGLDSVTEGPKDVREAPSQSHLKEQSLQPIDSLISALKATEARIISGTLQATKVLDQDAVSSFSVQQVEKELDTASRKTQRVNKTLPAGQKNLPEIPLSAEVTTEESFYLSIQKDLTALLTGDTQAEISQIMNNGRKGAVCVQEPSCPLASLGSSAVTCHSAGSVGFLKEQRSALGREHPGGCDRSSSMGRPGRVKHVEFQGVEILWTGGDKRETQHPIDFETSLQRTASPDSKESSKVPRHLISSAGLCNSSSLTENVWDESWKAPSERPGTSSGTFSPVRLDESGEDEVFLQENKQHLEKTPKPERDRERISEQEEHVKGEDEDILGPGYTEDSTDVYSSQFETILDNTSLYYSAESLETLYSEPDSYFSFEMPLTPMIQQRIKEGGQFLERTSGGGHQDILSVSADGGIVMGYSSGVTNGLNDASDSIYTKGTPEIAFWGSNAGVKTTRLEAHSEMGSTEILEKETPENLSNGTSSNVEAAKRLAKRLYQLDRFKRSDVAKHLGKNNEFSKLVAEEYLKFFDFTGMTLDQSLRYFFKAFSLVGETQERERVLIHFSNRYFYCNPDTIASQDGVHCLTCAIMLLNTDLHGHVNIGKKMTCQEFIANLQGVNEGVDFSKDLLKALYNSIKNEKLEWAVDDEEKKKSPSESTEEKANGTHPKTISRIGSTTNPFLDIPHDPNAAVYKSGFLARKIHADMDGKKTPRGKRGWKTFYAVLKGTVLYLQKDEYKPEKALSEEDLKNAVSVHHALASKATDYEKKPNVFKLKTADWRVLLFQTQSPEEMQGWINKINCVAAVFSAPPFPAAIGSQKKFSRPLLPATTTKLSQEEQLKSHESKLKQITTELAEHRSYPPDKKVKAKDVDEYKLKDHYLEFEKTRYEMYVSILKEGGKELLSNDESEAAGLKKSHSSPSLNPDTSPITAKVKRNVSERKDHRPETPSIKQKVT
inactive: [3] 0.045 | [2] 0.052 | [4] -0.028

PCLAF (UniProt Q15004)
Sequence of UniProt Q15004 (Q15004 whole entry, looked up): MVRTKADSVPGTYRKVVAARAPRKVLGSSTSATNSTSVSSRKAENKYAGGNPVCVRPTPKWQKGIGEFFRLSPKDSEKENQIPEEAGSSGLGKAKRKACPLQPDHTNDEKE
inactive: [1] 0.055 | [3] -0.022 | [2] -0.045 | [5] 0.02 | [4] 0.07

PRKD3 (UniProt O94806)
Sequence of UniProt O94806 (O94806 whole entry, looked up): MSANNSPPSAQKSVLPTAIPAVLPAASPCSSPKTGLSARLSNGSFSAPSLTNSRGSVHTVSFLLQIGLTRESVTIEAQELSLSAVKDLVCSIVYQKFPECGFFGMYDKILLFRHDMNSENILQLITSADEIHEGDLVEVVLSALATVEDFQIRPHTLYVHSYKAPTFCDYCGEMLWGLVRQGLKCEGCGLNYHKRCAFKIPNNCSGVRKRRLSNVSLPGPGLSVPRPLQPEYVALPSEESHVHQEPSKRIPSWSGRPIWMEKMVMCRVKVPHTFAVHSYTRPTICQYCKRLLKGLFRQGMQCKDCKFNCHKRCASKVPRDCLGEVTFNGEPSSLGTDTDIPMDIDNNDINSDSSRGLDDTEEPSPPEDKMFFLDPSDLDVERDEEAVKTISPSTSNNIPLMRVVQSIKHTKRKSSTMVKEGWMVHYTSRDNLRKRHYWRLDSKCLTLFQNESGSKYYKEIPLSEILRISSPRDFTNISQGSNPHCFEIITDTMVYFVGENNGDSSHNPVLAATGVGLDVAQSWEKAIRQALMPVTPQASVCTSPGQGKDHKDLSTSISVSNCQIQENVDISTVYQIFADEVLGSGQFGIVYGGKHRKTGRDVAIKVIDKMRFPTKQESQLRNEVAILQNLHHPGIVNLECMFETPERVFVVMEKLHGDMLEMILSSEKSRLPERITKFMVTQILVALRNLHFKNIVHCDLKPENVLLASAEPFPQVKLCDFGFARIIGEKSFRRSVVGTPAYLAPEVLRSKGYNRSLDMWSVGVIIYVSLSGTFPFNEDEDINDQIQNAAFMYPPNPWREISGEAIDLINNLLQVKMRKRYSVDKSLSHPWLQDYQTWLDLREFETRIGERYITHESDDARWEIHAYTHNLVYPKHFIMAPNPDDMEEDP
inactive: [1] -0.103 | [3] 0.044 | [2] -0.007 | [4] -0.097

PSMC3 (UniProt E9PLG2)
inactive: [1] 0.03 | [2] -0.056 | [5] 0.252

PSMA3 (UniProt H0YJ03)
inactive: [3] 0.193 | [2] 0.119 | [5] 0.048 | [4] 0.034

PSMA3 (UniProt G3V4X5)
inactive: [1] -0.073 | [2] 0.147

PKM isoform 2 (UniProt P14618)
Sequence of UniProt P14618 (P14618 whole entry, looked up): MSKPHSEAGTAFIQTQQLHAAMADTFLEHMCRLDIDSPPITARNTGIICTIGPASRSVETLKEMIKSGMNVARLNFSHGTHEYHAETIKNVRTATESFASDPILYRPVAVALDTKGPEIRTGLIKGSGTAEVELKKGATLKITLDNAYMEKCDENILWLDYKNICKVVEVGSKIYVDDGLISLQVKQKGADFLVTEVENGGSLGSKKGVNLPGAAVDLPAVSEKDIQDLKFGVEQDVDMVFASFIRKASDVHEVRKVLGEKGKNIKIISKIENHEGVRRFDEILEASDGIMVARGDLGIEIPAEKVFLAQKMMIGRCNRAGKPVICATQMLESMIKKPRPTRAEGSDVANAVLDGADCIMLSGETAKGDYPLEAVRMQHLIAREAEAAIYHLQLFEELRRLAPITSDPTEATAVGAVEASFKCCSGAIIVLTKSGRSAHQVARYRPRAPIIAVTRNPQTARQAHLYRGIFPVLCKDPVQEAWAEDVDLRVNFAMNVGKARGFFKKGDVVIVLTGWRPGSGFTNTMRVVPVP
inactive: [1] 0.063 | [2] -0.057 | [5] -0.046

PPP1R12C (UniProt Q9BZL4)
Sequence of UniProt Q9BZL4 (Q9BZL4 whole entry, looked up): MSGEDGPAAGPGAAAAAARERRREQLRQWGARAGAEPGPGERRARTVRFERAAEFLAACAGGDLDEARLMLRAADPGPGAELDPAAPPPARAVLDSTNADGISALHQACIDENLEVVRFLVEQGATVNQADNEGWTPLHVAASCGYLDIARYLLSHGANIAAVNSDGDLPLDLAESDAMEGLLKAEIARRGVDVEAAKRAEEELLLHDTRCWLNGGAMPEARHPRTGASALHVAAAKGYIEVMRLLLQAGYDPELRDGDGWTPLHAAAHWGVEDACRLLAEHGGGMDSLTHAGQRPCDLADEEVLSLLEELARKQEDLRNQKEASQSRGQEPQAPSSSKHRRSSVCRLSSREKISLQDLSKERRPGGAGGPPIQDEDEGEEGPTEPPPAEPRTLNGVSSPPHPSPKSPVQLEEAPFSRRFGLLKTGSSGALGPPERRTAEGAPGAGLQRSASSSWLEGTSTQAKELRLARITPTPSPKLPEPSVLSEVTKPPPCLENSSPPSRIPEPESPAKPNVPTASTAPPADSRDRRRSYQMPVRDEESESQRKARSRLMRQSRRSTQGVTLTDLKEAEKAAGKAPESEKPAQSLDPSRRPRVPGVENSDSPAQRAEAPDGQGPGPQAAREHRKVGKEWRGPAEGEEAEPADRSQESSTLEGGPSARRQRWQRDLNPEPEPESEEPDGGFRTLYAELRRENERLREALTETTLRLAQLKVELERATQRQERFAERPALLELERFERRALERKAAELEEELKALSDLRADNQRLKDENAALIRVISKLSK
inactive: [1] -0.16 | [2] 0.05 | [5] 0.053

PISD (UniProt Q9UG56)
Sequence of UniProt Q9UG56 (Q9UG56 whole entry, looked up): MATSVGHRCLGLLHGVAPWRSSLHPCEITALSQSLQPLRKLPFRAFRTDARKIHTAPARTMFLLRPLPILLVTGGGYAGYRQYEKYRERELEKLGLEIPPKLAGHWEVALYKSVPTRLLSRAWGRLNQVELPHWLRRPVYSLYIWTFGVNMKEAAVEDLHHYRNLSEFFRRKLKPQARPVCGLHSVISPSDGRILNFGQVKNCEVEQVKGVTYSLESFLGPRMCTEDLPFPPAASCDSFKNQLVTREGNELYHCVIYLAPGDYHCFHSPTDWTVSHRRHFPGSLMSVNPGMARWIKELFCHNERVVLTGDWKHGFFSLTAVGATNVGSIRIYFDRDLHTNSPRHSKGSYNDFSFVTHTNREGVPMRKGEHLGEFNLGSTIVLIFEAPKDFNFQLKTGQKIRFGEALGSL
inactive: [1] 0.002 | [3] -0.024 | [2] 0.079 | [5] -0.011 | [4] 0.043
